This is a sample that favours compounds with a hit; in the whole collection about 22% have one here.
Shiga toxin inh – A qHTS for Small Molecule Inhibitors of Shiga Toxin; 9.2% of 290,000 active; Vero cells, Shiga toxin protein synthesis inhibition reporter; inhibition, % at 38.7 µM; AID 2315, 2010; in the data active = inhibition mostly above about 28%, no sharp cut-off; inactive = mostly below about 43%; note: 0% is about no effect
CHX counter – Cycloheximide Counterscreen for Small Molecule Inhibitors of Shiga Toxin. cell reporter, cycloheximide protein synthesis inhibition counterscreen. max response, %. 12% of 300,000 active. AID 2314, 2010; in the data active = max response mostly above about 13%, no sharp cut-off; inactive = mostly below about 14%; note: read at 38.3 µM for the half of the compounds with a filed dose; 0% is about no effect
Pf growth 48h – Primary qHTS for delayed death inhibitors of the malarial parasite plastid, 48 hour incubation. P. falciparum luciferase growth in erythrocytes, 48 h. Potency, µM (doses to about 28.7 µM), inactives show at the highest dose activity change, negative = inhibition, usual class: inhibitors. 5.9% of 310,000 active. AID 504832, 2011; note: potency is the fitted concentration of half-maximal effect; % is set by controls: 0 for no effect and ±100 for the full control effect
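Firefly luciferase activity from engineered P. falciparum reports growth; inhibitors lower the luminescent signal. Cultures contained 2% hematocrit erythrocytes at 0.1% final parasitemia.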
LmPK inhibitor – qHTS Assay for Inhibitors of Leishmania Mexicana Pyruvate Kinase (LmPK) | AID 1721, 2009 | Potency, µM (highest dose often 57.5 µM), for the others: at the top dose activity change, negative = inhibition, actives largely listed as inhibitors | 0.37% of 290,000 active | Q27686 | purified LmPK, Kinase-Glo ATP luminescence, 1 h; note: potency is the fitted concentration of half-maximal effect; % is set by controls: 0 for no effect and ±100 for the full control effect
Target sequence (Q27686 whole entry, looked up): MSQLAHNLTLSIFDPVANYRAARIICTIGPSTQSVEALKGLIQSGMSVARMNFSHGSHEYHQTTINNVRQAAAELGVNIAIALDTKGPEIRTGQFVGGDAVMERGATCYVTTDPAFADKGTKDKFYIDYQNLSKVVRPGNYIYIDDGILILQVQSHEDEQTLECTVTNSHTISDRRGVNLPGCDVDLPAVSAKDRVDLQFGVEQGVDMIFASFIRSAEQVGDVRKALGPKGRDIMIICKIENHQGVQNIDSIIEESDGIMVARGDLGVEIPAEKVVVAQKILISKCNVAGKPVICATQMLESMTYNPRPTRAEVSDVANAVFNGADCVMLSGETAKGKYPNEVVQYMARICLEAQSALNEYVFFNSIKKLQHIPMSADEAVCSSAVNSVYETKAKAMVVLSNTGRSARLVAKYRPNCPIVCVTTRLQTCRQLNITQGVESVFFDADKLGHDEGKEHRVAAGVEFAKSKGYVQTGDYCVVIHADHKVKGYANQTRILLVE
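0.1 nM LmPK, 0.5 mM PEP, 0.1 mM ADP; 50 mM imidazole pH 7.2, 7 mM MgCl2, 50 mM KCl; 1 h RT. Kinase-Glo luminescence readout, normalized to no-enzyme (full inhibition) and uninhibited wells.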
Pf growth 96h – Primary qHTS for delayed death inhibitors of the malarial parasite plastid, 96 hour incubation; AID 504834, 2011; 6.9% of 320,000 active; P. falciparum luciferase reporter growth, 96 h; Potency, µM (titrated, usually from 28.7 µM), inactives show at the top dose activity change, negative = inhibition, actives largely listed as inhibitors; note: potency is the fitted concentration of half-maximal effect; % is set by controls: 0 for no effect and ±100 for the full control effect
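Infected RBCs, 2% Hct / 0.05% parasitemia final; luciferase-reporter P. falciparum; cpd 96 h, 37 C, 5% CO2; luciferase detection reagent; luminescence.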
Active calls of the source: *; ? = inconclusive; / = not tested or not shown; [ ] = dose if it differs, or a comment. Unless noted, calls come from the whole dose curve; as a rule, active = well fitted inhibition curve with a large enough effect; inconclusive = small, poorly fitted or top-dose-only effect, or another doubt; inactive = no such curve, though single readings can be large or run the other way.

SMILES | Shiga toxin inh | CHX counter | Pf growth 48h | LmPK inhibitor | Pf growth 96h
O=C(CN(C(=O)CSc1nnc(COc2ccccc2)o1)c1ccc(F)cc1)NC1CCCCC1 | -2 | -2 | 12µM* | 2% | ?
COc1ccc(N=C2NC(=O)C(CC(=O)NCCc3ccc(OC)c(OC)c3)S2)cc1 (configuration not stated) | 5 | -1 | ? | -2% | -37%[5.75 µM]
O=C(O)/C=C/c1ccc(OCc2cccc(F)c2)cc1 | 17 | -4 | 14% | 0% | -26%
CCOc1cc(-c2cc(-c3ccc(N)cc3)nc(N)c2C#N)ccc1O | -5 | -6 | 12µM* | 9% | 86%
O=C(Cc1ccccc1)Nc1cccc(C(=O)O)c1O | 12 | 14 | 20% | 4% | -4%
CCCNc1nc(Nc2ccc(C)cc2)nc(N2CCCC2)n1 | -3 | -2 | / | 7% | 2.1µM*
Cc1ccc(C(=O)N=c2sccn2C)cc1S(=O)(=O)N1CCOCC1 | / | / | 71% | / | -21%
NS(=O)(=O)c1ccc(-c2cccc(/C=C3\SC(=O)NC3=O)c2)cc1 | -3 | -2 | ? | -16% | ?
Nc1c(C(=O)NCCC2=CCCCC2)sc2ccc(S(=O)(=O)N3CCCCC3)cc12 | -3 | -5 | 13µM* | 2% | ?
CCCCCCSc1ccc(-c2nc3ccc(C)cn3c2NCc2ccccc2)cc1OC | / | / | 5.2µM* | / | 4.7µM*
CN(C)c1nc(Cl)nc(N(C#N)CCOc2ccccc2)n1 | -12 | -3 | ? | -9% | 141%
COC(=O)c1ccccc1S(=O)(=O)N1CCC(C(=O)OCC(=O)c2ccccc2OC)CC1 | / | / | 10µM* | / | ?
CC/C(=N\N=C1\SC(C)C(=O)N1Cc1ccco1)c1ccccc1 (configuration not stated) | 33 | -3 | ? | -3% | -24%
COc1ccc(Cl)cc1NC(=O)c1nnn(CC(=O)Nc2ccc3c(c2)OCO3)c1N | -11 | -9 | 29% | 1% | 15µM*
CC(=O)N1CCC(N(C(=O)Nc2ccc(C)c(C)c2)C2CCCC2)CC1 | 1 | 14* | 16% | 3% | /
Cc1cccc(NC(=O)C(=O)NCC2CCCO2)c1 (configuration not stated) | 51* | 43* | 143% | -7% | 10%
COc1ccc(C2NC(C(=O)O)Cc3c2[nH]c2ccccc32)cc1CN1CCN(c2ccc(F)cc2)CC1 (configuration not stated) | -3 | -3 | 10µM* | -5% | ?
Cc1c(N=Cc2c(O)n(CCc3ccc(F)cc3)c(=O)[nH]c2=O)c(=O)n(-c2ccccc2)n1C | -9 | -2 | -8% | 2% | 10µM*
CCOc1ccc(/C=N/NC(=O)Nc2ccccc2)cc1 | 69* | 41* | 184% | -1% | 186%
NC(=O)c1cc(NC(=O)c2ccc(NS(=O)(=O)c3cccs3)cc2)cc(C(N)=O)c1 | -3 | -4 | -3% | -1% | 53%
Cc1[nH]c2ccccc2c1CCN(Cc1cccnc1)C(=S)Nc1ccc(F)cc1 | -11 | 1 | ? | 9%[11.5 µM] | -64%
c1cncc(CNc2ncnc3sccc23)c1 | -18 | -2 | 14% | -2% | 27%
Cc1cc(NC(=O)CCSc2ccc(Cl)cc2)no1 | 31 | 7 | -19% | 0% | 10%
CN(C)S(=O)(=O)c1ccc(Cl)c(NC(=O)COc2ccccc2[N+](=O)[O-])c1 | -4 | -1 | -1% | 1% | 5%
CN(C)/C=C/C(=O)c1nnn(C2CCCCC2)c1NC1CCCCC1 | 8 | 9 | 5.2µM* | 3% | /
SMILES | Shiga toxin inh | CHX counter | Pf growth 48h | LmPK inhibitor | Pf growth 96h
Cc1nnc(NC(=O)c2cccc(S(=O)(=O)N3CCCC3)c2)s1 | -7 | -3 | 21% | 1% | -9%
CCC1(c2ccc(Cl)cc2)NC(=O)N(CC(=O)NC2CCCCCC2)C1=O (configuration not stated) | / | / | ? | / | 3%
O=C(NCc1ccccc1)c1ccc2c(=O)n3c(nc2c1)CCCCC3 | 23 | 6 | 8% | 8% | ?
CC(/C=C/c1ccccc1)=N\Nc1nc(C)cc(C)n1 | 44* | 33* | ? | -2% | 10µM*
COC(=O)c1ccc(NC(=S)NC(=O)c2cc(-c3ccccc3)nc3ccccc23)cc1 | 7 | -2 | 30% | 5% | /
COc1ccc(CN2CCN(C(=O)c3cccc4ccccc34)CC2)cc1OC | 0 | -4 | -8% | 4% | ?
CC1=NN(c2ccccc2)C(=O)/C1=C\c1cc(C)n(-c2ccccc2)c1C | -7 | -4 | 0% | 2% | -1%
Cc1c(C(=O)Nc2ccncc2)sc2nc(-c3ccc(F)cc3)cn12 | 24 | 17* | 2.3µM* | -5% | 2.3µM*
CS/C(N)=N/N=C/c1ccc([N+](=O)[O-])cc1 | 75* | 30* | 117% | -11% | 420%
Cc1cc(NC(=O)CCN2CCCCC2)ccc1Br | 1 | -2 | 10% | 0% | 2.6µM*
CCOC(=O)N1CCN(Cc2ccc(O)c3ncccc23)CC1 | 3 | -2 | ? | 4% | -19%
O=C(/C=C/c1ccccc1Cl)NC1CCCCC1 | 27* | 33* | -17% | -14% | 16%
C=CCc1c(NCCO)nc(C)[nH]c1=O | 32 | 20* | 45% | 1% | ?
CCOC(=O)c1c(-c2ccccc2)csc1NC(=O)CCN1C(=O)c2ccccc2C1=O | 30 | -1 | 12% | 1% | 2.6µM*
CCOC(=O)c1c(NC(=O)CSc2cccc[n+]2[O-])sc(C(=O)Nc2ccccc2)c1C | 72* | 27* | 4% | 2% | ?
Cn1cccc1C(=O)NC(=O)COC(=O)c1cc(S(=O)(=O)N2CCCCC2)ccc1Cl | -12 | -3 | 6% | 9% | 35%
CC(=O)Oc1oc(-c2ccccc2)nc1C=Nc1ccc(N(C)C)cc1 | 39 | 10 | 53% | -2% | 54%
O=C(N[C@@H](Cc1c[nH]c2ccccc12)C(=O)NC1CC1)c1ccccc1Cl | 28 | 47* | 24% | -6% | -15%
C=CCc1cccc(/C=C/c2cc(=O)c3ccccc3[nH]2)c1O | 65* | 25* | 0.13µM* | -1% | 0%
Cc1cc(C)c(C#N)c(N2CCN(c3ccccc3F)CC2)n1 | -18 | -1 | 29% | -9% | 12µM*
Cc1cc(C)c[n+](CC(=O)c2ccccc2)c1 | 13 | 0 | 3% | -6% | ?
COc1cc(/C(C)=N/N2CCN(c3ccccc3OC)CC2)ccc1O | 20 | 22* | 0% | -7% | ?
CCC(=O)NCCC(c1ccco1)c1ccccc1OC (configuration not stated) | -3 | 13 | ? | -1% | 10µM*
COc1ccccc1N1C(=O)c2ccc(C(=O)Nc3ccccc3O)cc2C1=O | 19 | 11* | 1% | 8% | -4%
CCCCc1noc(-c2c(-c3ccccc3Cl)noc2C)n1 | 12 | 11 | ? | 3% | 9%
CCN(CC)CCNC1=CC(=O)OC12CCCCC2 | -8 | -2 | 11% | 1% | 15µM*

High-throughput results deposited in PubChem BioAssay by National Center for Advancing Translational Sciences (NCATS).
